The source of these data is PubChem BioAssay (Tox21).

A number with no mark means an inactive call. Calls of active or inactive are those of the source. The call rests on the fitted dose curve.
On the % scale 0 is the no-effect control and ±100 the full control effect.

This test in a line: qHTS assay to identify small molecule agonists of the estrogen related receptor (ERR) signaling pathway from Tox21 library (AID 1224849). Further: nearly all actives have a fitted effect of over 15% in size. The note with it: ERR reporter cell line, ONE-Glo luciferase, 18 h; at 92.4 µM (top of the series) unless noted. The source says: National Center for Advancing Translational Sciences [NCATS]
NIH Chemical Genomics Center [NCGC]
U.S. Environmental Protection Agency [EPA]
National Institutes of Environmental Health Sciences [NIEHS]
National Toxicology Program [NTP]
Estrogen related receptors (ERRs), the first orphan nuclear receptors discovered, play an important role in the control of cellular energy metabolism. ERRs are required for high-energy production in response to the environmental challenges. ERR-alpha was also identified as an adverse marker for breast cancer progression; ERR-alpha-positive tumors have a poor prognosis. To screen and to identify environmental compounds that perturb the ERR signaling pathways could provide valuable information for potential therapeutic or preventive measures in the treatment of metabolic disease. For identifying ERR agonists, ERR cell line (provided by NTP) has been used to screen Tox21 10K library.
The ERR cells were dispensed at 2,000 cells/5 ul/well in 1536-well white plates using a Multidrop dispenser. After the assay plates were incubated at a 37 C/5% CO2 incubator for 6 hours, 23 nL of compounds dissolved in DMSO, positive and negative controls or DMSO only was transferred to the assay plate by a pin tool. The plates were incubated at 37 C for 18 hours. 4 ul/well of One-Glo reagent was added into the assay plates using a Flying Reagent Dispenser. After 30-minute incubation at room temperature, the luminescence intensity in the plates was measured using a ViewLux plate reader.
A general note: In qHTS, concentration-response curves come from the screen itself.
With `COC(=O)C1=C(C)NC(C)=C(C(=O)OCC(C)=O)C1c1ccccc1[N+](=O)[O-]` (stereo not given), the activity change, positive = activation was -8.69% [at 42.5 µM]. The result for `Nc1nc2c(ncn2CCC(CO)CO)c(=O)[nH]1` reads -1.99% [at 42.5 µM]; that for `CCCCCCOC(=O)c1ccccc1O`, 8.56%; that for `COc1cccc(Br)c1`, 0.21%. The result for `CC(C)COC(=O)C(C)C` reads 8.11%. As to `CC(=O)OC(C)(C)C`, the activity change, positive = activation was 0.24%. As to `COC(=O)[C@H]1[C@H]2C[C@@H]3c4[nH]c5cc(OC)ccc5c4CCN3C[C@H]2C[C@@H](OC(=O)COc2ccc(OC)cc2)[C@@H]1OC`, the activity change, positive = activation was -9.01% [at 42.5 µM].

Take `CC12CCC(CC1=O)C2(C)C` (stereo not given): the activity change, positive = activation was 2.86%.

For the molecule `Nc1ccn(C2CO[C@H](CO)O2)c(=O)n1` (stereo not given in full), the activity change, positive = activation is 0.852% [at 42.5 µM]. The result for `COC[C@H](c1ccc(C(F)(F)F)cc1)N1CCN(C2(C)CCN(C(=O)c3c(C)ncnc3C)CC2)C[C@H]1C` reads -5.81% [at 42.5 µM]; that for `CCCC=O`, 0.262%. For the molecule `COc1cc(CCC(C)=O)ccc1O`, the activity change, positive = activation is 3.47%. The result for `CCC(=O)Nc1cccc(N)c1` reads -10.7%; that for `CO`, -0.295%; that for `OCc1ccccn1`, 4.19% [at 42.5 µM].

For the molecule `CN(C)C(=O)Nc1ccccc1`, the activity change, positive = activation was 3.55%.

In the case of `CCC(C)OC(=O)N1CCCCC1CCO` (stereo not given), the activity change, positive = activation was 2.44%. The result for `CCCCCCCCC=O` reads -1.48%; that for `c1ccc(CCCc2ccccn2)cc1`, 34.3% (active). The result for `CCCCCC[C@@H](CCC)C(=O)O` reads -23% [at 42.5 µM]; that for `CCCC(C)C(=O)O` (stereo not given), -46.3%; that for `COc1ccc(COC=O)cc1`, -0.945%. Regarding `CC(C)(C)C(=O)/C=C/c1ccc(Cl)cc1`, the activity change, positive = activation is 1.54%. For `CCC(=O)/C=C/c1ccc(OC)cc1`, the activity change, positive = activation was -2.91%. The result for `CCCCc1ccc2cccc(S(=O)(=O)O)c2c1` reads -0.296%; that for `C=C(C)C1CC=C(C)C(O)C1` (stereo not given), 2.44%; that for `CCCCCCOC(=O)CC(CC(=O)OCCCCCC)(OC(=O)CCC)C(=O)OCCCCCC`, -12.6%. For the molecule `O=C(O)c1cccc(C(=O)O)n1`, the activity change, positive = activation is 2.2%. Consider `COc1ccc2cc(C=O)ccc2c1`, for which the activity change, positive = activation was 3.74% [at 42.5 µM]. Take `NC(=O)c1c(Cl)cccc1Cl`: the activity change, positive = activation is -1.3%. The result for `CCOC(=O)Cn1c(=O)sc2cccc(Cl)c21` reads -12%. The result for `CC(C)c1cccc(C(C)C)c1N` reads 0.341%; that for `O=S(=O)(O)c1ccccc1O`, -0.0376%; that for `C=CC(=O)N1CCOCC1`, 4.07%. Turning to `CCCOCC(C)OCC(C)O` (stereo not given), the activity change, positive = activation is 1.4%. Turning to `CCCCCCCCCCCl`, the activity change, positive = activation was 0.564%. Consider `N#CC1(O)CCCCC1`, for which the activity change, positive = activation is 7.59%. The result for `CCOC(=O)[C@H](CCc1ccccc1)N[C@@H](C)C(=O)N1CCC[C@H]1C(=O)O` reads 3.79% [at 42.5 µM]. As to `NCCNC(=O)c1ccc(Cl)cn1`, the activity change, positive = activation is -0.271% [at 42.5 µM]. The result for `C#CC(C)(O)CC(C)C` (stereo not given) reads 13.6%.
